From PubChem BioAssay AID624255 (Broad Institute, 2012)
The whole screen tested about 77,000 compounds, of which about 4,600 (6%) were called active. Another 1% or so got no clear call; they are omitted. This excerpt belongs to a sample that is enriched for actives. A number with no mark means an inactive call.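 Rule for the calls: active = mean inhibition above about 93%, with at least 55% of replicates each passing it (limit read from the data, passing the limit was not always enough); inconclusive = only one of those two conditions holds; inactive = neither condition holds.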

Test: growth inhibition of T. cruzi in host fibroblasts – cell-based, beta-gal Tulahuen parasites, NIH3T3 host, luminescence, primary screen (AID 624255)
Conditions: T. cruzi beta-gal in NIH3T3, GalScreen luminescence, 90 h; at 8.34 µM; active compounds read high
For O=C(C[C@H]1C=C[C@H](NC(=O)Nc2ccccc2F)[C@@H](CO)O1)NCc1ccc(Cl)cc1, the inhibition was 27.5%. With C[C@@H](O)C#Cc1ccc([C@@H]2[C@H](CO)N3CCCCN(S(=O)(=O)c4ccccc4)C[C@@H]23)cc1 the inhibition was 107% (active). O=C(C[C@@H]1C[C@@H]2c3cc(NC(=O)NC4CCCC4)ccc3O[C@@H]2[C@@H](CO)O1)NCc1ccccc1 gave an inhibition of 52.2%. Work on O=C(C[C@@H]1CC[C@@H]2[C@H](COC[C@H](O)CN2C(=O)Cc2ccccc2)O1)NC1CCC1 yielded an inhibition of 27.2%. In the case of C[C@@H]1CN([C@H](C)CO)C(=O)Cc2cc(NC(=O)Cc3ccccc3)ccc2O[C@H]1CN(C)Cc1ccc(Oc2ccccc2)cc1, the inhibition is reported as 99.8% (active). With CCCN(C)C[C@@H]1Oc2cc(C#CC3CCCCC3)ccc2S(=O)(=O)N([C@@H](C)CO)C[C@@H]1C the inhibition was 42.1%. Work on COc1ccc(S(=O)(=O)N(C)C[C@H]2Oc3ccc(NC(=O)Nc4ccccc4)cc3CC(=O)N([C@H](C)CO)C[C@@H]2C)cc1 yielded an inhibition of -16.8%. In the case of O=S(=O)(c1ccccc1)N1CCCCN2[C@H](C1)[C@H](c1ccc(-c3ccccc3)cc1)[C@@H]2CO, the inhibition is reported as 94.7%. With CN1CCN(C(=O)C[C@H]2CC[C@H]3[C@H](COc4ccc(NC(=O)C5CC5)cc4C(=O)N3C)O2)CC1 the inhibition was 14.2%. Work on O=C(C[C@H]1CC[C@H]2[C@@H](COC[C@H](O)CN2C(=O)c2ccncc2)O1)NCc1cc(F)cc(F)c1 yielded an inhibition of 43.6%. Work on COCC(=O)N1[C@H](CNC(=O)c2ccccn2)[C@H](c2ccccc2)[C@@H]1CO yielded an inhibition of 26.4%. Cc1noc(C)c1NC(=O)Nc1ccc2c(c1)C(=O)N([C@H](C)CO)C[C@@H](C)[C@@H](CN(C)S(=O)(=O)c1ccc(Cl)cc1)OCCCC[C@H](C)O2 showed an inhibition of 55.2%. With COc1ccc(NC(=O)Nc2ccc3c(c2)C(=O)N([C@H](C)CO)C[C@H](C)[C@H](CN(C)S(=O)(=O)c2ccc(Cl)cc2)OCCCC[C@H](C)O3)cc1 the inhibition was 115% (active). For C[C@@H]1CN([C@H](C)CO)C(=O)c2cc(NC(=O)CCCN(C)C)ccc2O[C@@H](C)CCCCO[C@@H]1CN(C)Cc1ccncc1, the inhibition was 14.7%. Cc1ccc(S(=O)(=O)Nc2ccc3c(c2)C(=O)N([C@@H](C)CO)C[C@@H](C)[C@H](CN(C)Cc2ccc(C(F)(F)F)cc2)O3)cc1 gave an inhibition of 42.1%. With O=C([C@H]1[C@H](CO)[C@H]2Cn3c(ccc(-c4ccccc4)c3=O)[C@@H]1N2Cc1cccnc1)N1CCOCC1 the inhibition was 28.9%. Work on O=S(=O)(Cc1ccccc1)N1CCCCN2[C@H](CO)[C@@H](c3ccc(-c4cncnc4)cc3)[C@H]2C1 yielded an inhibition of 91%. COc1cccc(-c2ccc3n(c2=O)C[C@H]2[C@H](CO)[C@@H](C(=O)N4CCCCC4)N(C)[C@@H]32)c1 gave an inhibition of 13.1%. In the case of O=C(Nc1ccc(-c2ccccc2)cc1)[C@H]1[C@H](CO)[C@H]2Cn3c(cccc3=O)[C@H]2N1CC1CC1, the inhibition is reported as 170% (active). Work on Cc1ccc(S(=O)(=O)Nc2ccc3c(c2)C(=O)N([C@H](C)CO)C[C@@H](C)[C@H](CN(C)S(=O)(=O)c2ccc(C)cc2)OCCCC[C@@H](C)O3)cc1 yielded an inhibition of 89.1%. With C[C@H](CO)N1C[C@H](C)[C@H](CN(C)C(=O)NC2CCCCC2)Oc2ccc(NC(=O)CCCN(C)C)cc2CC1=O the inhibition was 25.8%. For CCC(=O)Nc1ccc2c(c1)C(=O)N(C)[C@@H]1CC[C@@H](CC(=O)Nc3cccc(OC)c3)O[C@@H]1CO2, the inhibition was -12.2%. With Cn1cnc(CCNC(=O)C[C@H]2CC[C@H]3[C@@H](COC[C@@H](O)CN3C(=O)Nc3ccc(C(F)(F)F)cc3)O2)c1 the inhibition was 28.4%. COc1ccccc1-c1ccc([C@@H]2[C@@H](CO)N3CCCCN(C(=O)c4ccncc4)C[C@@H]23)cc1 showed an inhibition of 52.8%. In the case of CCCNC(=O)[C@@H]1[C@@H](CO)[C@@H]2Cn3c(cccc3=O)[C@H]1N2C(=O)C1CC1, the inhibition is reported as 38.4%. Work on CN1C[C@@H]2[C@H](c3ccccc31)[C@H](CO)N2C(=O)Nc1ccc(F)cc1 yielded an inhibition of 15.1%. With OC[C@H]1[C@H](c2ccc(-c3cccnc3)cc2)[C@H]2CN(Cc3ccccn3)CCCCN21 the inhibition was 79.7%. With CCN(C[C@H]1[C@H](c2ccccc2)[C@H](CO)N1C(=O)C1CC1)C(=O)NC1CCCC1 the inhibition was 96.5% (active). CCCNC(=O)N1[C@H](C#N)[C@@H](c2ccc(C3=CCCC3)cc2)[C@H]1CO gave an inhibition of -28.9%. Work on CO[C@H]1CN(C)C(=O)c2ccc(NC(C)=O)cc2OC[C@H](C)N(CC2CC2)C[C@@H]1C yielded an inhibition of 5.22%. For Cc1ccc(S(=O)(=O)N2C[C@@H](O)COC[C@@H]3O[C@H](CC(=O)NCc4ccc(Cl)c(Cl)c4)CC[C@H]32)cc1, the inhibition was 97.5% (active). COc1ccccc1C#Cc1ccc([C@@H]2[C@@H](CO)N(C(=O)C3CC3)[C@H]2C#N)cc1 gave an inhibition of 88.6%. C[C@H](CO)N1C[C@H](C)[C@@H](CN(C)Cc2cccnc2)Oc2cc(C3=CCCC3)ccc2S1(=O)=O gave an inhibition of 93.1%. Work on COc1cccc(S(=O)(=O)N[C@H]2CC[C@H](CCN)O[C@H]2CO)c1 yielded an inhibition of -31.7%. For CN1C(=O)c2cc(NC(=O)c3ccccc3)ccc2OC[C@@H]2O[C@H](CC(=O)NCC3CC3)CC[C@@H]21, the inhibition was -30.4%. Compound COc1ccc(S(=O)(=O)N2CC[C@H]3[C@@H](CO)N(C)c4ccc(C#Cc5ccccc5OC)cc4[C@H]32)cc1 has an inhibition of 52%. COCC(=O)N1C[C@@H](C)[C@H](OC)CN(C)C(=O)c2cc(NC(=O)c3cc(C)on3)ccc2OC[C@@H]1C gave an inhibition of 60.6%. Compound C[C@@H]1CN([C@@H](C)CO)S(=O)(=O)c2ccc(C3=CCCC3)cc2O[C@H]1CN(C)C(=O)CC1CC1 has an inhibition of 36%. C[C@@H]1CCCCO[C@@H](CN(C)Cc2ccc(C(F)(F)F)cc2)[C@H](C)CN([C@H](C)CO)C(=O)c2cc(NS(=O)(=O)c3ccc(F)cc3)ccc2O1 gave an inhibition of 56.1%.
